Assay results taken from PubChem BioAssay (NCI).
Compounds without any hit were thinned out: in the full panel of roughly 83,000, 20% have a hit.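 48-hour exposure, single concentration, 96-well plates; percent growth endpoint where 0 means no net growth. Active: below 10.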 The source made the active and inactive calls.

test system: HS 578T breast; experiment: NCI-60 one-dose screen, 48 h (100 = growth as untreated, 0 = no growth, -100 = all killed); details: 10 µM unless noted

SMILES	growth
Nc1ccc(Cl)c2c(=O)c3ccccc3[nH]c12	98% (inactive)
COC(=O)c1sc(-c2ccc(C)cc2)cc1O	101% (inactive)
CCOC(=O)CSc1nc2sc3c(c2c(=O)n1-c1ccccc1)CCCCC3	103% (inactive)
O=C1NCCS(=O)(=O)/C1=C\C=C\c1cccc(C(F)(F)F)c1	51.1% (inactive)
COc1cc(/C=C2\C(=O)N(CCOc3cc(O)c4c(=O)cc(-c5ccccc5)oc4c3)c3ccccc32)cc(OC)c1O	45.5% (inactive)
COc1cccc2cc(N(C)c3ncnc4ccccc34)ccc12	40.9% (inactive)
Cc1[nH]c(C(=O)Nc2ccc(C(N)=O)cc2OC(C)C)c(Cl)c1Cl	88.7% (inactive)
Nc1nc(N)c2c(n1)NC(c1cccc(Nc3ccnc4cc(C(F)(F)F)ccc34)c1)CC(c1ccc(Cl)cc1)=N2 (stereo not given)	62.1% (inactive)
COC1=C(OC)C(=O)C(CCCCCCCCCCO)=C(C)C1=O	92.6% (inactive)
O=C1c2c(c3c4cccnc4[nH]c3c3ccc4ccccc4c23)C(=O)N1O	70.9% (inactive)
CCN1CCN(C(=O)[C@]23CC[C@@H](C)[C@H](C)[C@@H]2C2=CC[C@@H]4[C@@]5(C)C/C(=C/c6ccncc6)C(=O)C(C)(C)[C@@H]5CC[C@@]4(C)[C@]2(C)CC3)CC1	7.21% (active)
C=CC(=O)Nc1ccc2ncnc(Nc3cccc(NS(=O)(=O)CCC)c3Cl)c2c1	20.6% (inactive)
COc1ccccc1/C=C/C1=C(C)CCC(c2ccccc2OC)C1C (stereo not given)	11.1% (inactive)
CN(C)CCOc1nc2c3cc([N+](=O)[O-])ccc3nn2c2ccccc12	69.8% (inactive)
COc1ccc(-c2nc(SCCC(C)C)nc(N/N=C(/C)c3ccc(N)cc3)c2C#N)cc1	92.4% (inactive)
O=C(c1ccccc1)[C@@H](c1ccccc1)[C@]1(O)C(=O)Nc2ccccc21	93.3% (inactive)
CCOC(=O)C1=C(c2ccccc2)N=C2SC=C(c3cccc([N+](=O)[O-])c3)N2C1c1ccc(O)cc1 (stereo not given)	102% (inactive)
Cn1nc(-c2ccc(Cl)cc2)nc2c(=O)n(C)c(=O)nc1-2	-4.75% (active)
COC1CC(O)C2=C(CC3C(/C(C)=C\CC=C(C)C)CCC3(C)O2)C1=O (stereo not given)	98.6% (inactive)
COc1cc(C(=O)/C=C/c2c(-c3cccs3)nc3sc(C)cn23)cc(OC)c1OC	-16.2% (active)
CSc1nc(N)c2c(n1)NC(c1ccccc1)C1CCc3ccccc3C1=N2 (stereo not given)	62% (inactive)
COC(=O)c1c(C)nc(C)c2c1C(=O)C(Br)=C(NCCCCO)C2=O	87.7% (inactive)
COc1ccc(S(=O)(=O)Oc2ccc(-c3sc4cc(OS(=O)(=O)c5ccc(OC)cc5)ccc4c3C(=O)c3ccc(OCCN4CCCCC4)cc3)cc2)cc1	107% (inactive)
C=C(c1ccc(C(=O)O)c(F)c1)c1cc2c(cc1C)C(C)(C)C=CC2(C)C	61.9% (inactive)
COc1cc(C2=Nc3c(N)nc(N)nc3NC(c3cccc(Nc4ccnc5cc(C(F)(F)F)ccc45)c3)C2)cc(OC)c1OC (stereo not given)	62.7% (inactive)

test system: NCI/ADR-RES ovarian; experiment: as above; details: 10 µM unless noted

SMILES	growth
CN1CCN(CCCNC(=O)c2c3c(n4ccccc24)C(=O)c2ncccc2C3=O)CC1	40.9% (inactive)
CN1CCN(CC(=O)N(C)c2ccc(N=C(c3ccccc3)c3c(O)[nH]c4ccc([N+](=O)[O-])cc34)cc2)CC1	90.8% (inactive)
CCCCCCCCNc1ncnc2c1ncn2Cc1nnc2c3ccccc3c(Cl)nn12	35.3% (inactive)
CC/C(=C(/c1ccc(Cl)cc1)c1ccc(OCCCN(C)C)cc1)c1ccc(OC)cc1	82.9% (inactive)
CCN(CC)CCCNC(=O)c1c2c(n3ccccc13)C(=O)c1ncccc1C2=O	3.02% (active)
CCCn1cnc2c(c1=N)C(c1ccc(Cl)cc1)c1sc3c(F)cccc3c1O2 (stereo not given)	80.7% (inactive)
Cc1ccc(C23CCC(=O)N2CCc2cncn23)cc1 (stereo not given)	107% (inactive)
O=C(COc1ccc(/C=C2\Oc3ccccc3C2=O)cc1)Nc1nccs1	91.6% (inactive)
Cc1c(C(=O)C(SC(=S)N2CCOCC2)SC(=S)N2CCOCC2)nnn1-c1ccc([N+](=O)[O-])cc1	111% (inactive)
O=[N+]([O-])c1ccc(Oc2cccc3c(Oc4ccc([N+](=O)[O-])cc4[N+](=O)[O-])cccc23)c([N+](=O)[O-])c1	79.9% (inactive)
CN(C)CCOc1ccc(/C(=C(/CCCCCCCCCC[P+](c2ccccc2)(c2ccccc2)c2ccccc2)c2ccccc2)c2ccccc2)cc1	-69% (active)
CC1(C)CC[C@]2(CO)CC[C@]3(C)C(=CC[C@@H]4[C@@]5(C)CCNCC(C)(C)[C@@H]5CC[C@]43C)[C@@H]2C1	91.9% (inactive)
O=c1oc2ccccc2cc1-c1nn(-c2ccccc2)cc1/C=N/Nc1nc(-c2ccccc2)c(N=Nc2ccccc2)s1	63.7% (inactive)
COc1cc(/C=C2\CN(S(=O)(=O)c3ccc(C)cc3)C/C(=C\c3cc(CN4CCCC4)c(O)c(OC)c3)C2=O)cc(CN2CCCC2)c1O	77.8% (inactive)
Nc1ccc(Cl)c2c(=O)c3ccccc3[nH]c12	97% (inactive)
COC(=O)c1sc(-c2ccc(C)cc2)cc1O	99.8% (inactive)
CCOC(=O)CSc1nc2sc3c(c2c(=O)n1-c1ccccc1)CCCCC3	108% (inactive)
O=C1NCCS(=O)(=O)/C1=C\C=C\c1cccc(C(F)(F)F)c1	-37.5% (active)
COc1cc(/C=C2\C(=O)N(CCOc3cc(O)c4c(=O)cc(-c5ccccc5)oc4c3)c3ccccc32)cc(OC)c1O	47.5% (inactive)
CNC1=C([N+](=O)[O-])C(c2ccc(OC)cc2)C(C#N)=C(c2ccc[nH]2)O1 (stereo not given)	110% (inactive)

SMILES	growth
COc1cccc2cc(N(C)c3ncnc4ccccc34)ccc12	8.39% (active)
Cc1[nH]c(C(=O)Nc2ccc(C(N)=O)cc2OC(C)C)c(Cl)c1Cl	112% (inactive)
Nc1nc(N)c2c(n1)NC(c1cccc(Nc3ccnc4cc(C(F)(F)F)ccc34)c1)CC(c1ccc(Cl)cc1)=N2 (stereo not given)	54.4% (inactive)
COC1=C(OC)C(=O)C(CCCCCCCCCCO)=C(C)C1=O	29.2% (inactive)
O=C1c2c(c3c4cccnc4[nH]c3c3ccc4ccccc4c23)C(=O)N1O	94.3% (inactive)
CCN1CCN(C(=O)[C@]23CC[C@@H](C)[C@H](C)[C@@H]2C2=CC[C@@H]4[C@@]5(C)C/C(=C/c6ccncc6)C(=O)C(C)(C)[C@@H]5CC[C@@]4(C)[C@]2(C)CC3)CC1	27.4% (inactive)
C=CC(=O)Nc1ccc2ncnc(Nc3cccc(NS(=O)(=O)CCC)c3Cl)c2c1	83.4% (inactive)
COc1ccccc1/C=C/C1=C(C)CCC(c2ccccc2OC)C1C (stereo not given)	18% (inactive)
CN(C)CCOc1nc2c3cc([N+](=O)[O-])ccc3nn2c2ccccc12	37% (inactive)
COc1ccc(-c2nc(SCCC(C)C)nc(N/N=C(/C)c3ccc(N)cc3)c2C#N)cc1	93.6% (inactive)
O=C(c1ccccc1)[C@@H](c1ccccc1)[C@]1(O)C(=O)Nc2ccccc21	102% (inactive)
CCOC(=O)C1=C(c2ccccc2)N=C2SC=C(c3cccc([N+](=O)[O-])c3)N2C1c1ccc(O)cc1 (stereo not given)	99.3% (inactive)
Cn1nc(-c2ccc(Cl)cc2)nc2c(=O)n(C)c(=O)nc1-2	-21.5% (active)
COC1CC(O)C2=C(CC3C(/C(C)=C\CC=C(C)C)CCC3(C)O2)C1=O (stereo not given)	103% (inactive)
COc1cc(C(=O)/C=C/c2c(-c3cccs3)nc3sc(C)cn23)cc(OC)c1OC	-35.4% (active)
CSc1nc(N)c2c(n1)NC(c1ccccc1)C1CCc3ccccc3C1=N2 (stereo not given)	35.8% (inactive)
COC(=O)c1c(C)nc(C)c2c1C(=O)C(Br)=C(NCCCCO)C2=O	80% (inactive)
COc1ccc(S(=O)(=O)Oc2ccc(-c3sc4cc(OS(=O)(=O)c5ccc(OC)cc5)ccc4c3C(=O)c3ccc(OCCN4CCCCC4)cc3)cc2)cc1	110% (inactive)
C=C(c1ccc(C(=O)O)c(F)c1)c1cc2c(cc1C)C(C)(C)C=CC2(C)C	83.1% (inactive)
COc1cc(C2=Nc3c(N)nc(N)nc3NC(c3cccc(Nc4ccnc5cc(C(F)(F)F)ccc45)c3)C2)cc(OC)c1OC (stereo not given)	95.3% (inactive)
